Hit rate of the full screen: of about 1,800 compounds, fewer than 10 were called active.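 How the source made its calls: active means inhibition of granule release above a set limit; inactive means the rest.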 These entries were drawn from the full list.

A short description of the experiment: inhibitors of lytic granule exocytosis, flow cytometry, TALL-104 cells, validation set (AID 651664). The settings on record: TALL-104 LAMP-1 externalization, at 15.2 µM, stronger effect = higher value, stimulated with thapsigargin and PMA.
As for `O=C(CSc1nnc(-c2cccs2)n1-c1ccccc1)Nc1ccccc1`, the inhibition was 22.8% (inactive).
The result for `COc1cccc2cc(C(=O)Nc3cccc(C)n3)c(=O)oc12` reads 4.9% (inactive).
The value for `O=C1C=C(N2CCN(C(=O)c3ccccc3)CC2)C2(CCCCC2)O1` was -4.4% (inactive); that for `O=C(NCc1nc2ccccc2[nH]1)c1cc2ccccc2oc1=O` was 6.1% (inactive); that for `COC(=O)CN1C(=O)CSc2ncccc21` was 0.6% (inactive).
For `O=C(COC(=O)c1ccccc1)NCc1ccco1`, the inhibition is -0.5% (inactive).
The value for `CCOc1ccccc1N1CC(C(=O)Nc2nccs2)CC1=O` (configuration not stated) was -1.1% (inactive); that for `C=CCn1c(-c2ccco2)n[nH]c1=S` was -0.5% (inactive).
Take `CCC(C)NC(=O)Cn1cccc1C(=O)c1ccccc1` (configuration not stated): the inhibition is -0.2% (inactive).
The result for `CC(C)c1ccc(NS(=O)(=O)c2ccc3[nH]cc(C(=O)N4CCC(C(N)=O)CC4)c(=O)c3c2)cc1` reads -0.7% (inactive); that for `CC(C)(C)NC(=O)C(=O)N/N=C/c1ccc(Br)cc1`, -2.4% (inactive).
The result for `COC(=O)CSc1ncnc2c1cnn2Cc1ccccc1` reads -0.5% (inactive).
`COC(=O)c1ccc(N2C(=O)CC(SCCN)C2=O)cc1` (configuration not stated): the inhibition was -1.8% (inactive).
The value for `COCCCNC(=O)C1CCC(=O)N1Cc1ccccc1Cl` (configuration not stated) was 0.7% (inactive); that for `O=C(Cn1cnc2ccccc2c1=O)c1ccc2ccccc2c1` was 0% (inactive); that for `O=C(c1ccccc1)N(CCN1CCOCC1)C1(C(=O)Nc2ccccc2)CCCCC1` was 5.2% (inactive).
The value for `CCCCOCCCNC(=O)N[C@H](C(=O)OC)C(C)C` was -2.9% (inactive); that for `Cc1cc2c(cc1C)NC(c1nc3ccccc3[nH]1)C1=C(CC(C)(C)CC1=O)N2` (configuration not stated) was -3.1% (inactive); that for `O=C(NCc1ccc2c(c1)OCO2)c1cccc(F)c1` was 6.2% (inactive).
The value for `CCN(CC)C(=O)CSc1ncnc2c1nnn2-c1ccc(OC)cc1` was -0.1% (inactive).
As for `N#Cc1ccc(C(=O)Nc2ccc(S(=O)(=O)NC3=NCCCCC3)cc2)cc1`, the inhibition is 4.4% (inactive).
On to `C=CCn1c(-c2cccs2)nc2nc3ccccc3nc21`, for which the inhibition is -2.3% (inactive).
The result for `S=c1[nH]nc(-c2ccccc2Cl)n1CC1CCCO1` (configuration not stated) reads -1.9% (inactive); that for `O=C1c2ccccc2C(=O)N1SC1CCCCC1`, -1.8% (inactive); that for `O=C(COc1ccccc1O)N1CCN(C(=O)c2ccco2)CC1`, 0.9% (inactive).
The result for `CCCc1nc2ccccc2c(=O)n1/N=C/c1ccccc1O` reads -1.9% (inactive); that for `Fc1ccccc1/C=N/Nc1nn[nH]n1`, -1.6% (inactive); that for `CC1CCCN(C(=O)C2CCN(CC3CC=CCC3)CC2)C1` (configuration not stated), -1.1% (inactive).
The value for `O=C1CCC(=O)N1c1nc2nc(-c3ccccc3)cc(=O)n2[nH]1` was -1.6% (inactive); that for `CN1CC(=O)NC1=NC(=O)c1ccc(Cl)c(S(=O)(=O)N2CCCCCC2)c1` was -1.1% (inactive).
As for `Cc1ccc(NC(=O)c2cc(S(=O)(=O)Nc3ccc(C)cc3)cs2)cc1`, the inhibition is 0.6% (inactive).
The value for `CCOC(=O)C(C)On1c(-c2ccccc2)nc2ccc([N+](=O)[O-])cc21` (configuration not stated) was 4.1% (inactive); that for `O=C(NCC1CCCO1)/C(=C\c1ccco1)NC(=O)c1ccccc1` (configuration not stated) was -2.2% (inactive).
The result for `CCCCN(CCCC)CP(=O)(c1ccccc1)c1ccccc1` reads 0% (inactive).
Consider `CC(=O)C(C)Oc1ncn(-c2ccccc2)n1` (configuration not stated), for which the inhibition is -3% (inactive).
In the case of `CCOC(=O)C1CCN(C(=O)CN(c2cc(OC)ccc2OC)S(=O)(=O)c2ccccc2)CC1`, the inhibition was -2.6% (inactive).
The result for `CCc1ccc2c(c1)c(N=NC1=NC(=O)CS1)c(O)n2CC` reads -0.4% (inactive); that for `CCN(CC)C(=O)CSc1nc2ccccc2c(=O)[nH]1`, 0.4% (inactive); that for `COc1ccc(-c2cn[nH]c2N)cc1OC`, 2.5% (inactive).
The result for `CC(=O)COc1ncn(-c2ccccc2)n1` reads 0.2% (inactive); that for `Cn1c(Cl)c(C(=O)Nc2ccccc2)c2ccccc21`, -1.3% (inactive).
`COCCCn1c(-c2ccccc2Cl)n[nH]c1=S`: the inhibition was 4.6% (inactive).
On to `Cc1snc(S(=O)(=O)/C(C#N)=N/Nc2cccc(C(F)(F)F)c2)c1C#N`, for which the inhibition was 5.6% (inactive).
Consider `Cc1cccc(/C(N)=N/OC(=O)CCCN2C(=O)c3ccccc3C2=O)c1`, for which the inhibition was 1.9% (inactive).
The result for `CC(=O)c1ccc(N2CCN(CCC#N)CC2)c(F)c1` reads 8.2% (inactive).
The value for `O=C(CSc1ncnc2c1cnn2Cc1ccccc1)Nc1ccc2c(c1)OCCO2` was 0.3% (inactive); that for `COC(=O)CN1C(=O)C(O)(CC(=O)c2ccc(C)o2)c2ccccc21` (configuration not stated) was -1.9% (inactive); that for `CCn1c(-c2ccccc2)c[nH]c1=S` was -1.3% (inactive).
The result for `c1nnnn1C12CC3CC(CC(C3)C1)C2` reads 3.1% (inactive); that for `O=C(CN1CCN(c2cccc(C(F)(F)F)c2)CC1)Nc1cccc(C(F)(F)F)c1`, -3.2% (inactive); that for `Cc1ccc(C(=O)Cn2cnc3ccccc3c2=O)cc1C`, 6.9% (inactive).
As for `COc1ccc(NC(=O)c2cccc(S(=O)(=O)N3CCOCC3)c2)cn1`, the inhibition was 1.5% (inactive).
The value for `CCOc1c(Cl)cc(C(=O)Nc2ccccc2-c2ccccc2)cc1Cl` was -0.6% (inactive); that for `Fc1cc2nc(-c3ccncc3)[nH]c2cc1F` was -0.1% (inactive).
Take `CC1=NC(=O)C(N=Nc2ccccc2)N1c1ccccc1` (configuration not stated): the inhibition is -2.8% (inactive).
`CC(=O)c1ccc(NC(=O)Nc2ccc(NS(=O)(=O)c3ccc(C)cc3)cc2)cc1`: the inhibition is -2.9% (inactive).
The value for `Cc1ccc(S(=O)(=O)N2CCN(C(=O)c3cc4c(C)nn(-c5ccccc5C)c4s3)CC2)cc1` was -1.8% (inactive); that for `Nc1ncnc2nc(SCc3ccc(Cl)cc3Cl)[nH]c12` was 6.3% (inactive).
The result for `COc1cccc(C(C(=O)NCc2ccco2)N(Cc2ccco2)C(=O)Cn2nnc3ccccc32)c1` (configuration not stated) reads -3.7% (inactive).
The result for `COC(=O)c1ccc(N2C(=O)CC(N(C)CCc3ccc(OC)c(OC)c3)C2=O)cc1` (configuration not stated) reads 66% (active).
Take `Cn1c(-c2ccccc2Br)n[nH]c1=S`: the inhibition is 89.2% (active).
The result for `COc1ccc(C)cc1-n1nnnc1SCc1cn2ccsc2n1` reads -3.3% (inactive); that for `Cc1noc(NS(=O)(=O)c2ccc(NC(=O)Nc3ccc(Cl)c(Cl)c3)cc2)c1C`, 0% (inactive).
As to `O=c1[nH]c(CO)nc2c1oc1ccccc12`, the inhibition is -3.5% (inactive).
The result for `CCC(C)N=CC1=C(O)CC(c2ccccc2)CC1=O` (configuration not stated) reads -2.1% (inactive); that for `COc1ccccc1NC(=O)CC1COc2ccccc2O1` (configuration not stated), -0.3% (inactive); that for `CCOC(=O)c1ccc(N2C(=O)CC(Sc3nnc(C)s3)C2=O)cc1` (configuration not stated), -0.5% (inactive).
Consider `O=C(c1ccc(F)cc1)c1ccc(N2CCCC2)cc1`, for which the inhibition is -4.5% (inactive).
The value for `NC(=S)N/N=C/c1ccc(-c2cccc([N+](=O)[O-])c2)o1` was 1.9% (inactive); that for `COC(=O)c1ccc(CSc2nc3ccccc3c(=O)n2-c2ccccc2)o1` was -0.9% (inactive).
The value for `O=c1[nH]c2c(s1)C(c1ccccc1)C1C3CCC(C3)C1S2` (configuration not stated) was 0.8% (inactive); that for `CN1CCN(c2nc(-c3ccccc3)nc3c2oc2ccccc23)CC1` was 1.5% (inactive); that for `CC(C)(C)NC(=O)C1Cc2ccccc2CN1C(=O)Nc1cccc(Cl)c1` (configuration not stated) was 3.6% (inactive).
The result for `Cc1ccc(C(=O)C2(C)C3c4cc(Br)ccc4OC(=O)C32C(=O)c2ccco2)cc1` (configuration not stated) reads 93.2% (active); that for `COc1cc(CC(=O)OCC(=O)c2ccc3c(c2)OCCO3)cc(OC)c1OC`, 0.6% (inactive).
With `COc1cc(N)cc(NC(=O)c2ccncc2)c1`, the inhibition is -0.4% (inactive).
In the case of `O=C(Nc1ccccc1)N1CCN(c2ccccn2)CC1`, the inhibition was -1.4% (inactive).
`COc1cc(OC)cc(C(=O)Nc2nc3ccccc3[nH]2)c1`: the inhibition is -1% (inactive).
As to `CC1CCN(S(=O)(=O)c2ccc(F)c(C(=O)O)c2)CC1`, the inhibition was 3.9% (inactive).
The result for `Cc1cccc(CC(Cc2nc3ccccc3[nH]2)c2nc3ccccc3[nH]2)c1` (configuration not stated) reads 94.4% (active).
The result for `COc1ccc(NC(=O)CSc2c(C)nn(-c3nnc(C)c(=O)[nH]3)c2C)cc1` reads 0.5% (inactive); that for `CCOc1cc(/C=N/n2cnnc2)cc(Br)c1O`, -0.7% (inactive); that for `CCOc1ccccc1NC(=O)c1ccc(S(=O)(=O)N2CCOCC2)cc1`, -1.3% (inactive).
The result for `CCNc1nc(NCC)nc(OCCOC(=O)COc2ccc(Cl)cc2Cl)n1` reads -2.4% (inactive); that for `Nc1c(C(=O)NCC2CCCO2)sc(=S)n1-c1ccccc1` (configuration not stated), 0.7% (inactive); that for `Cc1oc2nc(SCCCC(=O)NCCO)nc(N)c2c1C`, 2.7% (inactive).
On to `Cc1occc1C(=O)Nc1ccc2ccccc2c1`, for which the inhibition was 0.2% (inactive).
The value for `CC12Cc3ccc4ccccc4c3C=C1C[N+](C)(C)C2` (configuration not stated) was -0.3% (inactive); that for `CCC(C)(C)NC(=O)C(c1ccco1)N(C(=O)Cn1nnc2ccccc21)c1ccc2c(c1)OCO2` (configuration not stated) was -0.1% (inactive); that for `Cc1cnc(NC(=O)c2ccc3c(c2)C(=O)N(Cc2ccco2)C3=O)s1` was -1.3% (inactive).
The result for `CCOc1ccc(CN(CCO)CCO)cc1[N+](=O)[O-]` reads -2.2% (inactive).
Regarding `CC1(C)Cc2c(C#N)c(SCc3ccccc3)nc(N3CCOCC3)c2CO1`, the inhibition was 1.1% (inactive).
The value for `CSCC[C@H](NC(=O)NCCC1=CCCCC1)C(=O)O` was 1.1% (inactive); that for `COc1ccc(C(C)=O)cc1CN1C(=O)NC2(CCCCC2)C1=O` was -0.4% (inactive); that for `O=C(O)CCCCCNC(=O)Nc1ccc2c(c1)OCCO2` was -3.4% (inactive).
The result for `N/C(=N\OS(=O)(=O)c1ccccc1)c1ccncc1` reads -2.3% (inactive).
The value for `COc1ccc(-c2sc(NC(=O)c3ccc(C)cc3)nc2-c2ccc([N+](=O)[O-])cc2)cc1` was 0.2% (inactive).

For the origin of these results see PubChem BioAssay AID651664 (NMMLSC, 2012).
